Screens deposited in PubChem by National Center for Advancing Translational Sciences (NCATS).
Tau fibril FP = qHTS for Inhibitors of Tau Fibril Formation, Fluorescence Polarization; K18 P301L tau heparin fibrillization, Alexa594 FP, 6 h; Potency, µM (titrated, usually from 57.7 µM), for the others: at the top dose activity, negative = inhibition, usual class: inhibitors; hit rate 0.39% among 280,000; further: potency means the concentration at half of the fitted maximal effect; nearly all actives have a fitted effect of over 55% in size
Target sequence (P10636 561-689 P618L limits assumed): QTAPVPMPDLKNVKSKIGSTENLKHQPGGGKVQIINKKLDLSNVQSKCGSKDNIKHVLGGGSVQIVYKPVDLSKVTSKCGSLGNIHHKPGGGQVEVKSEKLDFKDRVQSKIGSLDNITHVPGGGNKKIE
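Steps: dispense K18 P301L tau (15 uM plus 0.24 uM Alexa 594 tracer, final) in pH 7 sodium acetate; add compound; add heparin (20 uM final); incubate 6 hr, 37 C; add ThT (30 uM final); after 1 hr ambient, read FP.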
G9a block = qHTS Assay for Inhibitors of Histone Lysine Methyltransferase G9a; Histone-lysine N-methyltransferase EHMT2 (Homo sapiens), Q96KQ7; G9a H3K9 monomethylation, AlphaScreen, 2 h; Potency, µM (series often up to 102 µM), without a hit: at the highest dose activity, negative = inhibition, hits mostly inhibitors; hit rate 8.8% among 350,000; further: potency means the concentration at half of the fitted maximal effect; nearly all actives have a fitted effect of over 75% in size
Target sequence (Q96KQ7 913-1193 limits assumed): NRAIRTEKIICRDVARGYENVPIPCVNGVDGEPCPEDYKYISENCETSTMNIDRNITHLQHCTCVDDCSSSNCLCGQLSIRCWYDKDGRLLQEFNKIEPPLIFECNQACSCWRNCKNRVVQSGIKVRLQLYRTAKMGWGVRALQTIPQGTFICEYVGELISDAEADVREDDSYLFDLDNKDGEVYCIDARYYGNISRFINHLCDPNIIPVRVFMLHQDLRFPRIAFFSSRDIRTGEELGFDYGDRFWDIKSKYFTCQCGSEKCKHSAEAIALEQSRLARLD
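Quantitative HTS format: methyltransferase activity on a biotin-tagged H3K9 peptide is measured by AlphaScreen, using a rabbit anti-monomethyl-H3K9 antibody with streptavidin donor and anti-IgG acceptor beads. Final levels are 20 nM enzyme, 500 nM peptide, 20 uM SAM; 2 h RT.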
Sfp inh = qHTS Assay for Inhibitors of Bacillus subtilis Sfp phosphopantetheinyl transferase (PPTase); 4'-phosphopantetheinyl transferase ffp (Bacillus subtilis), Q9F4F7; AID 1490, 2009; Potency, µM, for the others: largest response in the series, negative = inhibition, usual class: inhibitors; Biochemical Sfp PPTase activity, qHTS; hit rate 3.5% among 310,000;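 further: the enzyme is Sfp with the accession as filed and its product quenches rhodamine fluorescence; potency means the concentration at half of the fitted maximal effect; 0% = enzyme reaction without inhibitor and -100% = no enzyme wells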
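Fluorescence-quenching assay with 15 nM Sfp, 5 uM rhodamine-CoA and 12.5 uM BHQ-2-labelled ybbR peptide in pH 7.6 Hepes/MgCl2 buffer. Enzyme was pre-incubated with compound for 15 min at room temperature. Rate was taken from the 30-min fluorescence change (525/598 nm).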
Tau fibril ThT = qHTS for Inhibitors of Tau Fibril Formation, Thioflavin T Binding; Microtubule-associated protein tau (Homo sapiens), P10636; recombinant tau K18 P301L, heparin-induced fibrillization, ThT fluorescence; Potency, µM (top dose mostly 57.4 µM), without a hit: top-dose activity, negative = inhibition, most hits filed as inhibitors; hit rate 2.1% among 270,000; further: potency means the concentration at half of the fitted maximal effect; nearly all actives have a fitted effect of over 55% in size
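Using a mix of unlabeled (15 uM) and Alexa 594-labeled (0.24 uM) tau K18 P301L, heparin-triggered fibrillization over 6 hr at 37 C was scored by ThT fluorescence.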
Coupling enz = qHTS Assay for Inhibitors of Fructose-1,6-bisphosphate Aldolase from Giardia Lamblia: Coupling assay counterscreen; coupling enzyme system counterscreen, AmpLite Red fluorescence; activity change, negative = inhibition, % at 58.2 µM, hits read low; hit rate 0.67% among 290,000; in the data active means activity change below about -30%
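First, compound is pin-transferred into glyceraldehyde-3-phosphate coupling-enzyme reagent at 57.5 uM final and held 10 min at RT. Next, substrate, coupling system and AmpLite Red are added. After 20 min RT, fluorescence (525/598 nm) is read.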
Tau fluor counter = Counterscreen qHTS for Inhibitors of Tau Fibril Formation, Fluorescence Polarization; tau K18 P301L Alexa594 fluorescence, heparin fibrillization; hit rate 0.93% among 280,000; Potency, µM (series often up to 57.7 µM), for inactives: top-dose activity change, negative = decrease; AID 1463, 2008; further: potency means the concentration at half of the fitted maximal effect; nearly all actives have a fitted effect of over 55% in size
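Human tau K18 P301L (15 uM unlabeled, 0.24 uM Alexa 594-labeled) in 100 mM sodium acetate pH 7 with 20 uM heparin, 6 hr at 37 C. ThT 30 uM added, 1 hr ambient; Alexa 594 FP and total fluorescence read at 555/632 nm.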
An asterisk follows results filed as active; ? = inconclusive; nt = not tested or not shown; [ ] = remark or other dose. An excerpt weighted towards active compounds, which were near 11% of everything screened. Unless noted, the call rests on the fitted dose curve; in most records, active means well fitted curve in the direction sought with a large enough effect; inconclusive means small, poorly fitted or top-dose-only effect, or another doubt; inactive means no such curve, though single readings can be large; an effect the other way counts as inactive or inconclusive. Unless noted, on the % scale 0 is the no-effect control and ±100 the full control effect.

SMILES | Tau fibril FP | G9a block | Sfp inh | Tau fibril ThT | Coupling enz | Tau fluor counter
COc1cccc(/C=N/n2c(-c3cc(C)[nH]n3)n[nH]c2=S)c1O | 3% | nt | 2.2µM* | ? | 0 | -12%
COc1ccccc1NS(=O)(=O)c1ccc(N/N=C/C=C/c2ccccc2[N+](=O)[O-])c([N+](=O)[O-])c1 | 6% | -51% | -1% | ? | -1 | ?
O=C(c1ccncc1)N(c1ccc2oc3c(c2c1)CCCC3)S(=O)(=O)c1ccc(F)cc1 | 13% | 79µM* | 3% | ? | 1 | -18%
CC(=O)c1ccc(S(=O)(=O)Nc2ccc(C(=O)N3CCC3)cc2)cc1 | nt | -35% | nt | nt | nt | nt
O=C(NCc1ccco1)c1cnn2c(C(F)(F)F)cc(-c3cccs3)nc12 | ? | -4%[59 µM] | 32µM* | ? | 4 | -19%
C[C@@H]1C(=O)O[C@@H]1[C@@H](C)CO[Si](c1ccccc1)(c1ccccc1)C(C)(C)C | nt | nt | 21% | nt | 1 | nt
C=CCN1C(=O)/C(=C\c2ccco2)C(C(=O)OC)=C1C | 4% | ? | 20µM* | 1% | -25 | -5%
Cc1ccc(C(=O)NCc2ccncc2)cc1S(=O)(=O)Nc1cccc(C)c1C | nt | -47% | 4% | nt | nt | nt
Cc1cc(C)cc(NC(=O)CSc2cc(C(=O)c3nccn3C)c3ccccc3n2)c1 | ? | -4%[59 µM] | -3% | -4% | -3 | -2%
Cc1ccc(NS(=O)(=O)c2cc(C(=O)NCCCN(C)C)ccc2Cl)cc1Cl | nt | 79µM* | nt | nt | nt | nt
CCOC(=O)c1cc(S(=O)(=O)N2CCN(c3cccc(C)c3)C(C)C2)[nH]n1 (stereo unspecified) | -4% | 14µM* | nt | -7% | nt | -16%
COc1ccc(N2CCN(S(=O)(=O)c3ccc4c(c3)CCCC4)CC2)c([N+](=O)[O-])c1 | 7% | 18µM* | 12% | -8% | 0 | -25%
CCCS(=O)(=O)Nc1c(C(=O)OC)[nH]c2ccccc12 | 9% | 50µM* | -10% | 1% | 0 | 8%
CC(C)CNC(=O)CSc1nnc(-c2ccc(Cl)cc2)n1N | 1% | 22% | 5% | -2% | -1 | 6%
COC(=O)c1cccc(N2C(=O)c3ccccc3S2(=O)=O)c1 | -1% | 56µM* | -2% | -4% | -2 | -1%
O=C(CCc1ccccc1)Nc1ccc(S(=O)(=O)N2CCCC2)cc1 | -13% | nt | -8% | -9% | 0 | -22%
COc1cccc(CNC(=O)c2ccc3nc(N4CCCCC4)sc3c2)c1OC | ? | -4%[59 µM] | nt | ? | nt | -24%
COCCNc1ccnc(-c2ccccc2C(F)(F)F)n1 | nt | -4%[0.501 µM] | -3% | nt | 2 | nt
O=C(NNc1c2ccccc2nc2ccccc12)c1ccc(O)cc1O | 8% | ? | -14% | 2.2µM* | -1 | 13µM*[quencher]
O=C(CC1(CC2=NS(=O)(=O)c3ccccc3N2)CCCC1)NCCc1ccccc1 | nt | nt | 3% | nt | -3 | nt
CCOC(=O)CN1C(=O)C(O)=C(C(C)=O)C1c1ccccc1 (stereo unspecified) | -5% | -37%[2.33 µM] | 9% | -5% | -4 | -8%
COc1ccc2c(c1)O[C@@H](c1ccc3c(c1)OCO3)[C@H](OC(=O)NCc1ccc3c(c1)OCO3)C2=O | -6% | nt | -1% | -15% | -2 | -21%
NNC(=O)c1nc[nH]c1C(=O)Nc1ccccc1 | nt | ? | 25% | nt | 5 | nt
OC(COc1ccc2c(c1)OCO2)CN1CCN(c2ccccc2)CC1 (stereo unspecified) | 1% | 50µM* | ? | ? | 0 | -5%
O=C(O)c1n[nH]c2c1CCCCC2 | 1% | 10µM* | -29% | -6% | 0 | -9%
SMILES | Tau fibril FP | G9a block | Sfp inh | Tau fibril ThT | Coupling enz | Tau fluor counter
O=C(O)c1ccc(N/N=C/c2ccc3c(c2)OCO3)cc1 | -1% | nt | -1% | ? | 1 | ?
Cc1ccc(N(CC(=O)Nc2ccccc2-c2ccccc2)S(=O)(=O)c2ccccc2)c(C)c1 | -2% | 8.9µM* | 14% | -10% | -3 | -19%
O=C(CCCOc1ccccc1)N1CCN(S(=O)(=O)c2ccc(Cl)cc2)CC1 | nt | -6%[59 µM] | nt | nt | nt | nt
CC(C)(C)c1ccc(S(=O)(=O)/N=C2\C=C(NS(=O)(=O)c3ccccc3)C(=O)c3ccccc32)cc1 | nt | 10µM* | -9% | nt | -35* | nt
Cc1ccc(NC(=O)CCc2nc3sc4c(c3c(=O)[nH]2)CCCC4)nc1 | nt | 50µM* | nt | nt | nt | nt
CCCc1cc(N2CCN(C(=O)c3ccco3)CC2)n2c(nc3ccccc32)c1C#N | 1% | 16µM* | 56µM* | -17% | 4 | -9%
O=C(CNCc1ccc(Cl)cc1)Nc1ccc2c(c1)OCCO2 | 4% | 11µM* | -24% | -3% | 1 | -5%
Cc1c(O)c(=O)ccn1Cc1ccccc1 | -5%[11.6 µM] | 32µM* | -2% | -5%[11.5 µM] | 2 | -3%[11.6 µM]
Cc1ccccc1CSc1nc2c(sc3ccccc32)c(=O)n1CCCC(=O)NCCCOC(C)C | -2% | 2%[59 µM] | nt | -4% | nt | -5%
CCCCCn1c(CN2CCN(c3cccc(Cl)c3)CC2)nc2c1c(=O)n(C)c(=O)n2C | 5% | 45µM* | -14% | ? | -1 | -11%
CC(=O)Nc1ccc(S(=O)(=O)NNc2ccc([N+](=O)[O-])cc2)cc1 | nt | 1.3µM* | 22µM* | nt | -2 | nt
CCN1C(=NCC2CC2)N[C@@H](c2ccccc2)C(C(=O)OC)=C1C | nt | -13%[12.7 µM] | 5% | nt | 2 | nt
COc1cc2cc(C(c3nnnn3C(C)(C)C)N3CCc4ccccc43)c(=O)[nH]c2cc1OC (stereo unspecified) | 3% | ? | -3% | -5% | 0 | -19%
Cn1cccc1/C=C1\SC(=S)N(CC(=O)O)C1=O | -3% | -20%[59 µM] | -7% | 11µM* | 14 | 0%
CCOc1ccc(CNc2ccc3c(c2)ncn3C)cc1 | 9% | ? | -17% | ? | -21 | -13%
c1csc(CSc2nc3ccccc3s2)c1 | -13% | 313% | -23% | -12% | -2 | -15%
CCOc1ccc(OCCC(=O)OCC(=O)N2CCN(c3ccc(OC)cc3)CC2)cc1 | nt | -44% | nt | nt | nt | nt
Cc1ccc2c(=O)c(C(=O)c3ccc(F)cc3)cn(CC(=O)NCc3ccco3)c2n1 | nt | 50µM* | 7% | nt | 0 | nt
Cc1ccc(CN2C(=O)N/C(=C\c3cccn3-c3cccc(C(=O)O)c3)C2=O)cc1 | 0% | 16µM* | 50µM* | 1% | 14 | -6%
COc1ccc(NC2CC(=O)N(c3cccc(C)c3)C2=O)cc1 (stereo unspecified) | 5% | 2%[59 µM] | 7% | ? | -3 | -8%
COc1ccc(Cl)cc1NC(=O)C1CCN(S(=O)(=O)c2ccc3c(c2)CC(C)N3C(C)=O)CC1 (stereo unspecified) | 6% | 4%[59 µM] | nt | -2% | nt | -20%
CCCCCn1c(=O)[nH]c2cc(C(=O)NCc3ccccn3)ccc2c1=O | 4% | 40µM* | -5% | -12% | 3 | -1%
N#Cc1cccc(NC(=O)N2CC3(CCN(C(=O)c4ccco4)CC3)C2)c1 | nt | 9%[12.7 µM] | 5% | nt | 1 | nt
